Assay results from PubChem BioAssay (EPA / NIEHS).
Active and inactive are the calls of the source. The calls were made as follows: active = hit-call score of the fitted dose curve at least 0.9, where 1 is the maximum; inactive = score below 0.9.

What follows are molecules tested on Cytochrome P450 (CYP24A1), CYP24A1 (gene 1591) (assay: LTEA_HepaRG_CYP24A1: Life Technologies and Expression Analysis (LTEA) Assay for Cytochrome P450 (CYP24A1) using HepaRG (AID 2283478)). Conditions: mRNA level, 48 h; actives raise or lower the signal.
Experimental: LTEA_HepaRG is a cell based, multiplexed-readout assay that uses HepaRG, a human liver cell line, with measurements taken at 48 hours after chemical dosing on a 96-well plate.LTEA_HepaRG_CYP24A1 is one of 102 assay component(s) measured in the LTEA HepaRG cell culture assay. It is a marker of NR mediated metabolism.Data from the assay component LTEA_HepaRG_CYP24A1 was analyzed into 1 endpoint. This assay endpoint, LTEA_HepaRG_CYP24A1, was analyzed with bidirectional fitting relative to DMSO as the negative control and baseline of activity. Using a type of inducible reporter, measures of mRNA induction for gain or loss-of-signal activity can be used to understand regulation of transcription factor activity. To generalize the intended target to other relatable targets, this assay endpoint is annotated to the cyp intended target family, where the subfamily is xenobiotic metabolism.
A total of 1060 chemcials from the ToxCast library were tested in eight-point concentration-response experiments. Cell culture and cytotoxicity assays were conducted at Thermo Fisher Scientific's Custom Services facility (Madison, WI). A single lot of human HepaRG cells (Thermo Fisher Scientific, Frederick, MD) was used for the cell culture experiments. 96-well format collagen type I coated plates of human HepaRG cells were prepared using established methods. Briefly, cryopreserved HepaRG cells were thawed, plated at a density of approximately 100,000 cells/well in HepaRG Thaw, Plate, and General Purpose media (HPRG770, Thermo Fisher Scientific), and incubated for 48 hours. 0.5% DMSO was selected as vehicle control to balance the requisite need of DMSO in HepaRG cultures to maintain differentiation (for example, baseline metabolism, proportions of hepatocytes vs. cholangiocytes), while enabling further hepatic receptor pathway activation (for example, PXR and CAR) in response to chemical exposure. 48 hours after plating, the culture medium was replaced with HepaRG Serum-Free Incudtion Media. Cells were exposed to each test chemical in duplicate and maintained in CO2 incubators for another 48 hours. Chemical plates were thawed to room temperature and 200x concentrations of treatment groups were prepared. 8-point conentration-reponse curves were made with the highest exposure at 100 uM, followed by half-log dilutions, all in 0.5% DMSO. Each test plate contained variouse controls, induction positive controls (1mM phenobarbital), cytotoxicity positive controls ([…] aflatoxin B1), vehicle controls (0.5% DMSO), and total lysis controls (0.5% DMSO). Cell morphology images were taken using an Essen IncuCyte FLR automated microscope, with six 96-well plates imaged in about 24 minutes. Images were captured and exported and JPEG files. Spent culture media was transfered to black-well plates for the LDH assay, and remaining media was sorted at -80 C for later use. Cells were treated with RLT buffer and frozen until shipped for gene expression analysis. Total RNA was isolated from the cell suspension in 75 uL of Buffer RLT (Qiagen, Germantown, MD 20874) by Quintiles/Expression Analysis (Durham, NC) using a custom isolation procedure. Total RNA from each plate well was transferred to a preamplification plate. Fluidigm's 96.96 Dynamic ArrayTM (Fluidigm, Amsterdam, the Netherlands) technology was used for gene expression analyses by quantitative reverse transcription polymerase chain reaction (qRT-PCR, performed by Quintiles/Expression Analysis, Durham, NC)89. Standard TaqManTM Assays (Applied Biosystems/ThermoFisher Scientific, Foster City, CA) were used to assess the expression of 93 genes selected based on their selectivity and sensitivity to important hepatic receptors known to be modulated by environmental chemicals; importance in human hepatocyte functionality; and hepatotoxicity. […]
`NS(=O)(=O)c1cc2c(cc1Cl)NCNS2(=O)=O` was tested, and the outcome was “inactive”. `CCCCCCCCCCO` was tested, and the outcome was “inactive”. In the case of `Cc1cccc(Nc2cc(Cl)nc(SCC(=O)O)n2)c1C`, the outcome is reported as “inactive”. For `CCNc1cccc(C)c1`, the outcome was “inactive”. `CC(=O)OCCOCCOCCOC(C)=O` was tested, and the outcome was “inactive”. For `CCCCc1ccc2c(n1)[C@@H](c1ccc(OC)cc1C[C@H](C)C(=O)O)[C@H](C(=O)O)[C@H]2c1ccc2c(c1)OCO2`, the outcome was “inactive”. `Cc1ccc(C)c(O)c1C` was tested, and the outcome was “inactive”. `CCCCCCCCCCC` was tested, and the outcome was “inactive”. `CCOC(=O)CCC(=O)OCC` was tested, and the outcome was “inactive”. For `O=c1c(O)c(-c2ccc(O)c(O)c2)oc2cc(O)cc(O)c12`, the outcome was “inactive”. `CC(=O)C(C)=CC1C(C)=CCCC1(C)C` (stereo not given) was tested, and the outcome was “inactive”. `Cc1ccc(Cl)cc1` was tested, and the outcome was “inactive”. In the case of `Oc1ccc2c(c1)OC[C@@H](N1CCC(O)(c3ccc(F)cc3)CC1)[C@H]2O`, the outcome is reported as “inactive”. With `CCCCCC(=O)O` the outcome was “inactive”. For `O=c1[nH]cc(F)c(=O)[nH]1`, the outcome was “inactive”. For `Cc1ccc(C)c(C)c1`, the outcome was “inactive”. With `COc1ccc(S(=O)(=O)N2C(=O)[C@@](c3ccccc3OC)(N3C[C@H](O)C[C@H]3C(=O)N(C)C)c3cc(Cl)ccc32)c(OC)c1` the outcome was “inactive”. `O=[N+]([O-])C(CO)(CO)CO` was tested, and the outcome was “inactive”. In the case of `CC(C)c1ccc(C(=O)N=C(N)N)cc1S(C)(=O)=O`, the outcome is reported as “inactive”. For `COCCOC[C@H](CC1(C(=O)NC2CCC(C(=O)O)CC2)CCCC1)C(=O)Oc1ccc2c(c1)CCC2` (stereo not given in full), the outcome was “inactive”. In the case of `Nc1ccccc1N`, the outcome is reported as “inactive”. With `CN1CCCC1=O` the outcome was “inactive”. For `CCCCCCCCCCCCCO`, the outcome was “inactive”. `CNC(=O)[C@H]1O[C@@H](n2cnc3c(NCc4cc(Cl)ccc4OCc4cc(C)no4)ncnc32)[C@H](O)[C@@H]1N` was tested, and the outcome was “inactive”. `COC(=O)c1ccc(O)cc1` was tested, and the outcome was “inactive”. `Nc1nc(N)c2nc(CNc3ccc(C(=O)N[C@@H](CCC(=O)O)C(=O)O)cc3)cnc2n1` was tested, and the outcome was “inactive”. With `CCCCCCCCCCCC(=O)OC` the outcome was “inactive”. For `CCOC(=O)C(C)(C)Oc1ccc(Cl)cc1`, the outcome was “inactive”. `CCCCCCCCCCCCCCCCCC(=O)O` was tested, and the outcome was “inactive”. With `Cc1cccc(C)c1O` the outcome was “inactive”. With `Cc1c(C(=O)O)c(O)cc2c1C(=O)c1c(O)c([C@@H]3O[C@H](CO)[C@@H](O)[C@H](O)[C@H]3O)c(O)c(O)c1C2=O` the outcome was “inactive”. With `COc1ccc2c(c1)c(CC(=O)O)c(C)n2C(=O)c1ccc(Cl)cc1` the outcome was “inactive”. `COc1cc(S(=O)(=O)O)c(C)cc1N=Nc1c(O)ccc2cc(S(=O)(=O)O)ccc12` was tested, and the outcome was “inactive”. With `CC(=O)Oc1ccccc1C(=O)O` the outcome was “inactive”. In the case of `FC(F)(F)C(F)(F)C(F)(F)C(F)(F)C(F)(F)C(F)(F)CCI`, the outcome is reported as “inactive”. `Nc1ccc(S(=O)(=O)c2ccc(N)cc2)cc1` was tested, and the AC50 was 12.7 µM (active). `Oc1ccc2ccccc2c1N=Nc1ccccc1` was tested, and the outcome was “inactive”. In the case of `CCCCCCCC=O`, the outcome is reported as “inactive”. `CN1CCN(Cc2cc(-c3ccc4[nH]c(=O)oc4c3)co2)[C@@H](c2ccc(F)cc2)C1` was tested, and the outcome was “inactive”. In the case of `COc1ccc(C)cc1N`, the outcome is reported as “inactive”.
